Experimental data from PubChem BioAssay (NCATS).
Results filed as inconclusive are left out. The source made the active and inactive calls. Calls follow the shape of the dose curve; as a rule, active = well fitted cell-killing curve with a large enough effect; inconclusive = small, poorly fitted or top-dose-only effect, or effect the other way; inactive = flat fitted curve, though single readings scatter.

Columns and labels:
Assay in all cases: Primary qHTS to identify gynecologic anti-cancer compounds using libraries of approved drugs and bioactive compounds (AID 1345084); also: nearly all actives have a fitted effect of over 55% in size
Details in all cases: Gynecologic cancer cell panel viability, ATPlite luminescence, 48 h; series mostly up to 57.5 µM
PA-1 = test system: PA-1
In short: (§1)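 48 h compound exposure at 37 C, 5% CO2; five-point qHTS. ATPlite luminescence readout of cell ATP.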

SKOV3 = test system: SKOV3
In short: as §1

Tov-21-G = test system: Tov-21-G
In short: as §1

Tov112D = test system: Tov112D
In short: as §1

Measured: Potency
Potency is read from the fitted curve at half-maximal effect.

CCN(CC)C(=O)C(c1ccccc1)N1CCN(c2ccc(NC(=O)c3ccccc3-c3cccnc3)cc2F)CC1 (centres undefined)
inactive: PA-1 | SKOV3 | Tov-21-G | Tov112D

CCNC(=O)N1CCCN(c2ccc(C(=O)NCCc3ccc(Cl)cc3Cl)cc2NC(=O)c2cccc(Cl)c2)CC1
inactive: PA-1 | Tov-21-G | Tov112D
active: SKOV3 1000 nM

Cc1ccc(C)c(NC(=O)[C@@H]2CCCN2S(=O)(=O)c2cccc3cccnc23)c1
inactive: PA-1 | SKOV3 | Tov-21-G | Tov112D

C=C1C(=O)OC2C=C(C)CC/C=C(\CO)CC(O)C12 (centres undefined)
inactive: PA-1 | SKOV3 | Tov-21-G | Tov112D

O=C1Nc2ccccc2-c2nc3ccccc3c(=O)n2-c2c(O)cccc21
inactive: PA-1 | SKOV3 | Tov-21-G | Tov112D

CCOc1ccc(S(=O)(=O)N2CCCCCC2)c2ccccc12
inactive: PA-1 | SKOV3 | Tov-21-G | Tov112D

CC1=CC2/C=C(\C)CCC3OC(C)(C)OC3CCC(=O)C23C(=O)NC(CC(C)C)C3C1C (centres undefined)
inactive: PA-1 | SKOV3 | Tov-21-G | Tov112D

CC1(C)Oc2ncnc(N)c2N=C1c1ccc(C23CCC(CC(=O)O)(CC2)CC3)cc1
inactive: PA-1 | SKOV3 | Tov-21-G | Tov112D

Cc1cccc(-c2[nH]ncc2-c2ccc(F)c(-c3cnn(CCO)c3)c2)n1
inactive: PA-1 | SKOV3 | Tov-21-G | Tov112D

COc1cc(C(C)=O)c(OC)c2c1OC(C)(C)C=C2
inactive: PA-1 | SKOV3 | Tov-21-G | Tov112D

CC(=O)O[C@@H]1C[C@@]23C[C@@]24CC[C@H](O[C@@H]2OC[C@H](O)[C@H](O)[C@H]2O)C(C)(C)[C@@H]4CC[C@H]3[C@]2(C)[C@@H](O)C34O[C@H](C[C@@H](C)[C@@H]3[C@@]12C)[C@@H](C(C)(C)O)O4
inactive: PA-1 | SKOV3 | Tov-21-G | Tov112D
